Over roughly 68,000 sequences, “fluorescence intensity (a.u.)” has its median near 9,100; the highest 2% begin near 16,000. The list comes from a sample in which the highest values are over-represented; it also holds similar and randomly drawn sequences.

Chain of OsWRKY34 (Q0JBA9 entry or part of it): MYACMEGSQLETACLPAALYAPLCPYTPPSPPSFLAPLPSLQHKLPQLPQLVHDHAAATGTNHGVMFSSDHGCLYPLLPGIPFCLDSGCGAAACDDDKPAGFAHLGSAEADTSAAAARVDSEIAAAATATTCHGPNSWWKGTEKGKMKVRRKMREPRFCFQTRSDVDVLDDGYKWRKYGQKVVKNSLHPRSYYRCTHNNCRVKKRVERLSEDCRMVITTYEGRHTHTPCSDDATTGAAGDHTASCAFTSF

The target in the assay is OsWRKY34 (Oryza sativa, UniProt Q0JBA9 1-250). The assay can be described thus: protein-binding microarray (RPBM); PBS, 2% BSA, 51.3 ng/ul salmon testes DNA, 50 uM zinc acetate, 200 nM TF, 25 C, 1 h; high values mean tight binding. To be noted: protein: recombinant; tags: N-terminal polyhistidine and DsRed monomer fusion (pET32a); label: CyDye5-dUTP incorporated in the synthesized complementary strand; 3' TTTTT single-stranded linker to array surface; dsDNA, one strand shown. An outline of the steps:
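An Axon 4000B scanner gave the binding signal as per-feature fluorescence intensity in arbitrary units. This followed washing of a custom Agilent array that had been incubated for 1 h at 25 °C with 200 nM protein in PBS, 2% BSA, salmon testes DNA and 50 µM zinc acetate. The proteins were transcription factors fused at the N-terminus to polyhistidine and DsRed, expressed in E. coli BL21-CodonPlus and purified on Ni–NTA.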
“GGGTGAGTGCGCGTGCGTTGTGAGTGTTTGTATTGTACTGCGGAGTCACCTAGTGCAG”: the binding signal was 9790 fluorescence intensity (a.u.). As to “ATACCGCCTATTTGCCACTCGTTTTTCTTCTCTTGGGCCGCGGAGTCACCTAGTGCAG”, the binding signal was 18700 fluorescence intensity (a.u.). For the sequence “CCGTTGACTTGGATTTGTTCCTTTTTCATTTTTTATCGTTCGGAGTCACCTAGTGCAG”, the binding signal is 14700 fluorescence intensity (a.u.). On to “AGAAGGAGAAGGCGGGGAGAGGCGGGGCGGCCACGGGAGACGGAGTCACCTAGTGCAG”, for which the binding signal is 12500 fluorescence intensity (a.u.). For the sequence “TCATGATGAATCGGGGTGGTGGAGGTTTGCTTGTTATGGTCGGAGTCACCTAGTGCAG”, the binding signal was 11000 fluorescence intensity (a.u.).

Turning to “TCTTCGTCGACACCACCCCAGCCGGTGTCCCCACGCGCTCCGGAGTCACCTAGTGCAG”, the binding signal was 10100 fluorescence intensity (a.u.). On to “ACGACCCCTCCAACACATTTCCCTCGCGTCTCGTTGCGATCGGAGTCACCTAGTGCAG”, for which the binding signal is 8480 fluorescence intensity (a.u.). Regarding “ATCGTACCATTATTCAAAATTTTAAATAGTTACATGTTCACGGAGTCACCTAGTGCAG”, the binding signal was 8120 fluorescence intensity (a.u.). As for “ATTCTCTAAATGTTTGACGCTGTTGACTTTTTAAAACATGCGGAGTCACCTAGTGCAG”, the figure is 16600 fluorescence intensity (a.u.). As for “TTACTCCTGGACCAGCATTGCTACAACTATCATTTTCTCCCGGAGTCACCTAGTGCAG”, the binding signal is 9840 fluorescence intensity (a.u.). Consider “TGACTTTTTTAAATATGTTTGACCGTTCGTCTTATTGAAACGGAGTCACCTAGTGCAG”, for which the binding signal was 8190 fluorescence intensity (a.u.). As for “ATGTTGTTTGTTATGATGCTGTTCTTTTGTTGTTGTTTACCGGAGTCACCTAGTGCAG”, the figure is 11700 fluorescence intensity (a.u.).

Turning to “TTTCCGCCGCGGCGAGGAGGAGGAGGAGGAGGAGGGGCGACGGAGTCACCTAGTGCAG”, the binding signal is 9980 fluorescence intensity (a.u.). As for “TGATTTATGAATTATGATTACTAATACTGTTTTTTGTCCTCGGAGTCACCTAGTGCAG”, the figure is 8780 fluorescence intensity (a.u.); as for “GGTTTTCCCTGGATGCCGAGAGGGTTTGGGTGCGCGCCGCCGGAGTCACCTAGTGCAG”, 8910 fluorescence intensity (a.u.); as for “TTGGTTTGGTTGCTCCTCGCGCTGTTATTGGTTGCTCCTCCGGAGTCACCTAGTGCAG”, 19900 fluorescence intensity (a.u.). For the sequence “CAAATTAGATGTTATTTTGACTTTTTTTTACAATATTTGACGGAGTCACCTAGTGCAG”, the binding signal is 10600 fluorescence intensity (a.u.). Then “TTTGATTTTGGTCAAAGTCAAACTACTCTAAGTTTGACTACGGAGTCACCTAGTGCAG”, with 13400 fluorescence intensity (a.u.); and “AACCACCTGAATTTCGTCGAATTTTACCAATTCTGCTGAACGGAGTCACCTAGTGCAG”, with 9120 fluorescence intensity (a.u.); and “CTCTCACACCGTGCCATATCCCGAACATCCCTTGATCGAACGGAGTCACCTAGTGCAG”, with 9530 fluorescence intensity (a.u.). Consider “CAATCCATCAAACATGCAGTCAAGGTGTATTATTCAGTATCGGAGTCACCTAGTGCAG”, for which the binding signal was 9880 fluorescence intensity (a.u.). As to “GACCTACGTCACCACCTTGCATGTCCCACGCGGAGCTCCACGGAGTCACCTAGTGCAG”, the binding signal was 9230 fluorescence intensity (a.u.).

On to “TTGACATAAATTTTCAACCAACCCGTTGTTTTTGTTTTACCGGAGTCACCTAGTGCAG”, for which the binding signal is 9250 fluorescence intensity (a.u.).

For the sequence “GTGGGCCCCGCCCGTGTGATCGTGTCTCTGTTTCGTTTTCCGGAGTCACCTAGTGCAG”, the binding signal is 12100 fluorescence intensity (a.u.). On to “TAGGGGTGGGCATTCGGTCTAACTGAAAATTTCGGTCTCGCGGAGTCACCTAGTGCAG”, for which the binding signal is 13500 fluorescence intensity (a.u.). “ACGCCGTTGGCTTTTTAGCATATATTTGACCATTCATCTTCGGAGTCACCTAGTGCAG”: the binding signal was 8190 fluorescence intensity (a.u.). As for “GTTCTCACACTTCAGATTGTTATGTTTGGCTATGCTGTCTCGGAGTCACCTAGTGCAG”, the binding signal is 9600 fluorescence intensity (a.u.). With “GAAATGAGGGGTGGGATTGGGATTGGGATTGGAAAATGAACGGAGTCACCTAGTGCAG”, the binding signal is 11800 fluorescence intensity (a.u.).

Consider “GGTTTGCCGTCGTCGGCGTCGGCCGCTGCCTCGCGCGCGCCGGAGTCACCTAGTGCAG”, for which the binding signal is 9230 fluorescence intensity (a.u.).

Turning to “GCCGTTGACTTTTTCTCACATATTTGACCATTCGTCTTATCGGAGTCACCTAGTGCAG”, the binding signal is 45300 fluorescence intensity (a.u.). As for “CACACCTCGCCGCTCTTCCCGGCCTCCACCCGCCGCCCTTCGGAGTCACCTAGTGCAG”, the figure is 8510 fluorescence intensity (a.u.); as for “TGTGGGTGGGGTTATTTTTTCTTCGTTTTCCTATTTACGACGGAGTCACCTAGTGCAG”, 15700 fluorescence intensity (a.u.); as for “GAGGGGTTTCATTGTTATTTTTGGGTAATCCAAATTTACACGGAGTCACCTAGTGCAG”, 16300 fluorescence intensity (a.u.). As for “CGCTGTATTTTGTTGGGATCACCTGTACATTTCTTCACAACGGAGTCACCTAGTGCAG”, the binding signal is 10900 fluorescence intensity (a.u.). Take “TTCTCTTGCTTCCTTTTTGGTCATTTGAGATAGCTTTATCCGGAGTCACCTAGTGCAG”: the binding signal was 10300 fluorescence intensity (a.u.). “CTGTATTATGGTGCTTTCACATTTTTTTTCTAGTCTGCCACGGAGTCACCTAGTGCAG”: the binding signal was 8370 fluorescence intensity (a.u.). As for “CAAATTACTTCCTTTTCAAAATCTAGGATACCGTTGACTTCGGAGTCACCTAGTGCAG”, the figure is 9460 fluorescence intensity (a.u.); as for “CTGTAGAGAAATACTACACTACTGTACACTACATTCCTGCCGGAGTCACCTAGTGCAG”, 8350 fluorescence intensity (a.u.).

For the sequence “GGTATCTGTTGCTGCTTGCTGGTTCTCGTGCTATTGTTCTCGGAGTCACCTAGTGCAG”, the binding signal is 19900 fluorescence intensity (a.u.). For the sequence “TGGTGGGCGGTGGAGTTATTTTCTTAATAGAGCATTGAGACGGAGTCACCTAGTGCAG”, the binding signal was 23900 fluorescence intensity (a.u.). In the case of “AACACCACGCCGCGCGCTCCACGGCAACGCAACGCAGGAACGGAGTCACCTAGTGCAG”, the binding signal was 8720 fluorescence intensity (a.u.). For “CCACCTGCCAGCCTGTACCCACCCCTCCCTACTGTTATACCGGAGTCACCTAGTGCAG”, the binding signal was 8640 fluorescence intensity (a.u.).

(Values after PMC7819943, “Rice protein-binding microarrays: a tool to detect cis-acting elements near promoter regions in rice”.)
